ssDAF12 agonist: S. stercoralis DAF-12 activation, primary screen. activation, % at 6.8 µM. AID 652126. HEK293 ssDAF-12/GRIP1 lit1-tk-luc reporter, luminescence; % of 3 µM dafachronic acid response. 1% of 370,000 active;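 active means activation above the mean over all tested compounds plus 3 SD, cut at about 0.9% in these data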;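 further: 0% = DMSO-only wells and 100% = 3 µM delta7-dafachronic acid wells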
hgDAF12 agonist: activates the H. glycines DAF-12 receptor ligand-binding domain; HEK293 GAL4-hgDAF12 UAS-luciferase reporter, agonist luminescence; normalized to butyrate control; activation, % at 6.8 µM; 1.8% of 370,000 active; AID 687014;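 active means activation above a cutoff set at the mean of all screened compounds plus 3 SD, cut at about 10% in these data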;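 further: 0% = DMSO wells and 100% = sodium butyrate wells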
DAX1 inh-1: DAX1 (NR0B1) inhibition, primary screen; 1.1% of 370,000 active; AID 652010; HEK293T StAR-luciferase reporter, SF-1/DAX-1 repression relief; inhibition, % at 6.8 µM;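 active means inhibition above the mean over all tested compounds plus 3 SD, cut at about 3.6% in these data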;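 further: 0% = DAX-1 cells with DMSO and 100% = cells lacking DAX-1 with DMSO; higher inhibition means more luminescence from relief of DAX-1 repression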
DAX1 inh-2: inhibits human nuclear receptor DAX1; 0.99% of 340,000 active; HEK293 Gal4-DAX1 luciferase reporter, luminescence; inhibition, % at 6.75 µM;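 active means inhibition above the mean over all tested compounds plus 3 SD, cut at about 4.2% in these data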;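 further: 0% = DAX1-transfected cells with DMSO and 100% = empty-vector control cells with DMSO; inhibition shows as a rise in luminescence from relieved DAX1 repression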
hcDAF12 agonist: activates DAF-12 receptor from parasite H. contortus; 1.4% of 370,000 active; AID 652067; HEK293 hcDAF-12 lit1-tk-luc reporter, luminescence; 0% DMSO, 100% Δ7-dafachronic acid; activation, % at 6.8 µM;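 active means activation above the mean of all tested compounds plus 3 SD, cut at about 5.5% in these data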;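 further: 100% = response to 3 µM Δ7-dafachronic acid high control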
DAX1 conf: NR0B1 (human) inhibition, confirmation | shares compounds with DAX1 inh-1 | HEK293T StAR-promoter luciferase reporter, SF-1/DAX-1 repression | inhibition, % at 6.8 µM | 87% of 2,400 active;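 active means inhibition above the average of every tested compound plus 3 SD, cut at about 3.8% in these data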;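 further: 0% = DAX-1 cells with DMSO and 100% = no DAX-1 control cells with DMSO; active compounds raise luminescence by relieving repression of the StAR reporter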
Target sequence (P51843 whole entry, looked up): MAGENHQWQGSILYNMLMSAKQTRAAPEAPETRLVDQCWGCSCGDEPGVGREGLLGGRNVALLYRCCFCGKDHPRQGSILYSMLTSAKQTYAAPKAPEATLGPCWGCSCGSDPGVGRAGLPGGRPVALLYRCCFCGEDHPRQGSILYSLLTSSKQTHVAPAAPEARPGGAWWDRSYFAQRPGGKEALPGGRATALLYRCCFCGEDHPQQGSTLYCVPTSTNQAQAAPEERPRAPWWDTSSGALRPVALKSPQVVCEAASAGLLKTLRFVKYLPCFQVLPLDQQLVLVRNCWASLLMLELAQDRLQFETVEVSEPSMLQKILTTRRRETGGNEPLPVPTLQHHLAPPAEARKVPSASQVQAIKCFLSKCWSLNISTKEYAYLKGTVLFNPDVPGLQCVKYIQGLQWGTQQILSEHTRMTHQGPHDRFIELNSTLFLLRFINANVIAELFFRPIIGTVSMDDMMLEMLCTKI
SF1 AF2mut Luc: counter-screen for DAX1 inhibitors: nonselective inhibitors with SF-1 AF2 mutant. shares compounds with DAX1 inh-1. HEK293 StAR-luciferase, luminescence. inhibition, % at 6.8 µM. 78% of 2,400 active. AID 652136;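 active means inhibition above the mean of all tested compounds plus 3 SD, cut at about 3% in these data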;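 further: 0% = DAX-1 transfected cells with DMSO and 100% = cells without DAX-1 with DMSO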
LXRb hcDAF ctr: LXR-beta agonism as hcDAF-12 counter-screen | shares compounds with hcDAF12 agonist | HEK293 Gal4-LXR tk-luc reporter, luminescence, 24 h; normalized: DMSO 0%, positive control 100% | activation, % at 6.8 µM | 3,400 tested, under 10 active | AID 743027;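 active means mean percent activation of the reporter above a cutoff set as the average over tested compounds plus their standard deviation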
hcDAF12 conf: hcDAF-12 agonism, confirmation assay. activation, % at 6.8 µM. HEK293 hcDAF-12 lit1-tk-luc reporter, luminescence; % of Δ7-dafachronic acid response. 61% of 3,400 active. shares compounds with hcDAF12 agonist;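 active means mean activation across triplicate tests above the threshold derived from the earlier primary screen, cut at about 5.5% in these data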;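 further: 0% = DMSO only wells and 100% = 3 µM Δ7-dafachronic acid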
hgDAF12 ag: hgDAF-12 agonism, confirmation assay; shares compounds with hgDAF12 agonist; AID 743050; HEK293 GAL4-hgDAF12 luciferase reporter, agonist mode; percent of butyrate response; 80% of 3,300 active; activation, % at 6.8 µM;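 active means mean activation over triplicate wells above the hit cutoff derived from the earlier primary screen, cut at about 11% in these data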;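 further: 0% = DMSO low control and 100% = 2 mM sodium butyrate high control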
LXRb DAF12 ctr: activates human LXR-beta, counter-screen for DAF-12 agonists. shares compounds with hgDAF12 agonist. HEK293 Gal4-LXR luciferase reporter, 24 h. activation, % at 6.8 µM. 3,300 tested, under 10 active;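 active means mean activation of the triplicate above a set limit carried over from the primary screen, none filed active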
* marks the source's active call; other numbers are inactive results; . = no result shown. This is a sample that favours compounds with a hit; in the whole collection about 4.1% have one here.

SMILES	ssDAF12 agonist	hgDAF12 agonist	DAX1 inh-1	DAX1 inh-2	hcDAF12 agonist	DAX1 conf	SF1 AF2mut Luc	LXRb hcDAF ctr	hcDAF12 conf	hgDAF12 ag	LXRb DAF12 ctr
COc1cc(SC)ccc1C(=O)Nc1ccc2c(c1)OCO2	1.4*	20*	7.8*	9.4*	8.9*	9.7*	6.2*	2	6.3*	16*	1
COC(=O)C1CN(Cc2cn(CCOC(C)=O)nn2)CCS(=O)(=O)N1Cc1ccc(C)cc1 (stereo not given)	-1	-4	0	.	-2	.	.	.	.	.	.
O=C(C[C@H]1C(=O)N(Cc2ccccc2)C[C@@H]1c1ccc(Br)cc1)Nc1ccc(Br)cc1	-1	0	0	0	-1	.	.	.	.	.	.
CCOc1ccc(CCNC(=O)c2cc3sccc3n2Cc2ccccc2)cc1OCC	-1	-5	.	.	-4	.	.	.	.	.	.
COC(=O)[C@]12C[C@H](CC(=O)NCc3ccc(OC)c(OC)c3)C(=O)N(Cc3ccc4c(c3)OCO4)C1=C[C@H](COCc1ccccc1)O[C@@H]2C	-1	-2	-1	.	-1	.	.	.	.	.	.
C/C(=N\NC(=O)c1sccc1C)c1ccncc1	1.1*	20*	18*	2	9.1*	4.9*	2.9*	1	2	14*	1
CC(=O)c1cccc(NC(=O)c2cc(C(C)C)on2)c1	0	17*	5.2*	0	5	11*	8.0*	.	.	10*	1
O=[N+]([O-])c1ccc(COc2ccc(CN3CCOCC3)cc2)cc1	0	18*	7.7*	-2	3	4.2*	1	.	.	9	1
Clc1ccc(-c2csc(NCC3CCCO3)n2)cc1 (stereo not given)	0.9*	15*	5.1*	.	5	7.8*	4.3*	.	.	13*	1
COc1ccc(-c2cc(C)nc3c(-c4ccccc4)cnn23)cc1	0	14*	12*	0	5	15*	7.8*	.	.	9	1
O=C(CNC(=O)Cc1ccccc1)N=Nc1c(O)[nH]c2ccccc12	0	2	0	0	1	.	.	.	.	.	.
CCCCNC(=O)C[C@H]1C[C@@]2(C(=O)OC)C(=C[C@H](COCc3ccccc3)O[C@@H]2C)N(Cc2ccco2)C1=O	-2	0	-2	.	-2	.	.	.	.	.	.
O=C(c1cccc(Br)c1)N1CCC(Oc2cccnc2)CC1	-1	3	0	.	-3	.	.	.	.	.	.
CC(=O)c1cccc(OCc2cc(C(=O)N3CCSCC3)no2)c1	-1	14*	4.8*	1	4	6.6*	6.3*	.	.	15*	0
Cc1cccc(/C(N)=N/OC(=O)c2ccc3c(c2)OCO3)c1	0	15*	5.4*	1	8.6*	11*	6.8*	1	6.7*	14*	1
Cc1ccc2c(c1)C(CS(=O)(=O)NCC(C)C)NC2 (stereo not given)	-1	-1	-1	.	1	.	.	.	.	.	.
COc1ccc2cc3cc(C(=O)N4CCCCCC4)oc3nc2c1	.	.	.	-1	.	.	.	.	.	.	.
O=C(Nc1nc2c(s1)CN(Cc1ccccc1)CC2)C1CCCC1	0	3	0	0	-1	.	.	.	.	.	.
CN1C(=O)C[C@@](C#N)(C(=O)NCCc2ccccc2)[C@H]1c1ccccc1	-1	5	1	.	2	.	.	.	.	.	.
Cc1ccsc1C(=O)NN=C1CCCCCC1	1.8*	15*	15*	1	9.2*	4.7*	3.4*	0	1	13*	1

From PubChem
